Test systems include NCI-H23 lung; NCI-H226 lung; NCI-H322M lung; NCI-H460 lung; HOP-92 NSCLC; NCI-H522 lung; A549/ATCC NSCLC; 786-0 renal; COLO 205 colon; DU-145 prostate; K-562 leukemia; MALME-3M melanoma; MDA-MB-231 breast; RXF 393 renal; SF-268 CNS; SF-295 CNS; SF-539 CNS; UACC-257 melanoma; M14 melanoma.
Holding throughout (test): NCI-60 one-dose screen, 48 h (100 = growth as untreated, 0 = no growth, -100 = all killed)
Common to all, as to settings: 10 µM unless noted

About 83,000 compounds went through this panel and 20% of them were active in at least one assay; those are over-represented in the sample as a whole.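 The test compound was applied at a single concentration to cells in 96-well plates for 48 hours, and percent growth was recorded.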 Unmarked numbers belong to inactive results. The source made the active and inactive calls. Rule for the calls: active = growth percent below 10; inactive = the rest.

Consider `COc1cc(C[C@H]2COc3cc(O)cc(O)c3C2=O)ccc1O`, for which the growth is 49.8% in the experiment with NCI-H23 lung; 101% with NCI-H226 lung; 69.7% with NCI-H322M lung; 18.6% in the experiment with NCI-H460 lung; 30.9% with HOP-92 NSCLC; 17.2% in the experiment on NCI-H522 lung. Besides, the growth in the experiment on A549/ATCC NSCLC is 46%; in the experiment with 786-0 renal, 25.6%; with COLO 205 colon, 106%; in the experiment on DU-145 prostate, 43.1%; with K-562 leukemia it was 9.86% (active); in the experiment with MALME-3M melanoma, 62%. The growth in the experiment on MDA-MB-231 breast was 55.3%; in the experiment with RXF 393 renal, 34.7%; with SF-268 CNS, 47.2%; in the experiment on SF-295 CNS, 54.5%; with SF-539 CNS it was 3.27% (active); in the experiment with UACC-257 melanoma, 35.8%. Besides, the growth in the experiment with M14 melanoma was 9.16% (active).

For `O=c1cc(-c2ccccc2)nc(SCc2nc3cc(Cl)c(Cl)cc3[nH]2)[nH]1`, the growth in the experiment on NCI-H23 lung is 90.9%; in the experiment with NCI-H226 lung it was 101%; in the experiment with NCI-H322M lung it was 90.7%; in the experiment with NCI-H460 lung it was 111%; with HOP-92 NSCLC it was 104%; in the experiment with NCI-H522 lung it was 85.3%. Further, the growth with A549/ATCC NSCLC was 114%; with 786-0 renal it was 96.7%; in the experiment with COLO 205 colon it was 108%; in the experiment on DU-145 prostate it was 106%; in the experiment with K-562 leukemia, 88.8%; with MALME-3M melanoma it was 103%. The growth in the experiment with MDA-MB-231 breast was 102%; in the experiment on RXF 393 renal, 107%; in the experiment on SF-268 CNS, 101%; with SF-295 CNS, 102%; in the experiment on SF-539 CNS, 94.3%; in the experiment with UACC-257 melanoma, 103%. The growth with M14 melanoma is 104%.

As for `COC(=O)c1ccc2c(c1)c1c(C)c3cnccc3c(C)c1n2C`, the growth was -47.1% (active) with NCI-H23 lung; -41.1% (active) in the experiment with NCI-H226 lung; -14% (active) with NCI-H322M lung; -32.4% (active) in the experiment with NCI-H460 lung; -16.6% (active) with HOP-92 NSCLC; -65.1% (active) with NCI-H522 lung. For the same compound, the growth was -17% (active) with A549/ATCC NSCLC; -63.4% (active) with 786-0 renal; -39.9% (active) in the experiment with COLO 205 colon; -4.07% (active) with DU-145 prostate; 1.64% (active) with K-562 leukemia; -73.7% (active) with MALME-3M melanoma. Moreover, the growth in the experiment on MDA-MB-231 breast was -16.7% (active); with RXF 393 renal it was -76.1% (active); in the experiment with SF-268 CNS it was 3.86% (active); in the experiment on SF-295 CNS, -10.5% (active); in the experiment with SF-539 CNS, -37.5% (active); in the experiment on UACC-257 melanoma, -41.4% (active). In addition, the growth in the experiment on M14 melanoma is -88.6% (active).

As to `COc1ccc(-c2cc(-c3cccnc3)nc3sc4c(N)c(C(C)=O)c(-c5ccccc5)nc4c23)cc1OC`, the growth with NCI-H23 lung is 66.7%; in the experiment on NCI-H226 lung, 94.3%; in the experiment with NCI-H322M lung, 90.5%; in the experiment with NCI-H460 lung, 78%; in the experiment on HOP-92 NSCLC it was 61.9%; in the experiment on NCI-H522 lung, 56.6%. The growth is 69% with A549/ATCC NSCLC; 68.9% in the experiment with 786-0 renal; 94.8% in the experiment with COLO 205 colon; 80.9% with DU-145 prostate; 32.3% in the experiment on K-562 leukemia; 93.3% in the experiment with MALME-3M melanoma. For the same compound, the growth in the experiment with MDA-MB-231 breast is 51.5%; in the experiment with RXF 393 renal it was 50.1%; in the experiment on SF-268 CNS it was 69.6%; in the experiment with SF-295 CNS, 48.7%; with SF-539 CNS, 52.8%; in the experiment with UACC-257 melanoma, 92.3%. Further, the growth with M14 melanoma was 104%.

As for `CN(C)Cc1cc(C(C)(C)C)cc(Br)c1O`, the growth with NCI-H23 lung is 107%; with NCI-H226 lung, 101%; with NCI-H322M lung, 118%; in the experiment on NCI-H460 lung, 86.5%; with HOP-92 NSCLC, 87.5%; in the experiment on NCI-H522 lung, 103%. Also, the growth in the experiment on A549/ATCC NSCLC was 109%; in the experiment with 786-0 renal it was 101%; in the experiment with COLO 205 colon, 102%; with DU-145 prostate, 109%; in the experiment with K-562 leukemia it was 106%; in the experiment on MALME-3M melanoma, 122%. For the same compound, the growth in the experiment with MDA-MB-231 breast is 113%; in the experiment with RXF 393 renal, 93.9%; in the experiment with SF-268 CNS, 104%; in the experiment with SF-295 CNS, 97.3%; in the experiment with SF-539 CNS it was 88.6%; with UACC-257 melanoma it was 119%. In addition, the growth in the experiment with M14 melanoma is 101%.

Consider `COCCn1cc(-c2csc(-c3c[nH]c4ccccc34)n2)c2cccnc21`, for which the growth with NCI-H23 lung is 42.2%; in the experiment on NCI-H226 lung it was 60.9%; in the experiment with NCI-H322M lung, 61%; in the experiment on NCI-H460 lung, 18.8%; with HOP-92 NSCLC, 55.5%; in the experiment on NCI-H522 lung, -33.6% (active). Moreover, the growth was 25% in the experiment on A549/ATCC NSCLC; 43.5% in the experiment with 786-0 renal; -8.68% (active) with COLO 205 colon; 62.3% in the experiment on DU-145 prostate; 18.1% in the experiment with K-562 leukemia; 52.3% in the experiment with MALME-3M melanoma. The growth in the experiment on MDA-MB-231 breast is 35%; in the experiment on RXF 393 renal, 72.2%; in the experiment on SF-268 CNS it was 50.1%; with SF-295 CNS it was 25.8%; in the experiment with SF-539 CNS, 43.5%; in the experiment on UACC-257 melanoma it was 45.9%. Also, the growth in the experiment on M14 melanoma was 18.6%.

On to `CC/C(=C(/c1ccc(O)cc1)c1ccc(OCCN2CCCCC2)cc1)c1ccc(OC)cc1`, for which the growth with NCI-H23 lung was 79.2%; in the experiment with NCI-H226 lung, 103%; in the experiment on NCI-H322M lung, 90.2%; in the experiment on NCI-H460 lung it was 57.4%; with HOP-92 NSCLC, 70.2%; with NCI-H522 lung, 74.7%. The growth in the experiment with A549/ATCC NSCLC is 64.4%; with 786-0 renal, 57.1%; with COLO 205 colon it was -28.9% (active); with DU-145 prostate it was 71.3%; with K-562 leukemia, -30.8% (active); in the experiment on MALME-3M melanoma it was -28.3% (active). Also, the growth in the experiment on MDA-MB-231 breast was 55.1%; in the experiment on RXF 393 renal it was 68.4%; in the experiment on SF-268 CNS, 62.6%; in the experiment on SF-295 CNS it was 86.9%; in the experiment on SF-539 CNS, 86.3%; with UACC-257 melanoma, 81%. The growth with M14 melanoma is -61.2% (active).

For the compound `Cc1cc(=O)oc2cc(Oc3nc(Br)cn4c(Br)cnc34)ccc12`, the growth was 63.9% in the experiment on NCI-H23 lung; 53.6% in the experiment with NCI-H226 lung; 76.8% with NCI-H322M lung; 73.9% in the experiment with NCI-H460 lung; 37.2% in the experiment with HOP-92 NSCLC; 54.8% in the experiment with NCI-H522 lung. Besides, the growth was 77.8% with A549/ATCC NSCLC; 29% in the experiment with 786-0 renal; 113% with COLO 205 colon; 75% with DU-145 prostate; 93.6% with K-562 leukemia; 46.9% with MALME-3M melanoma. The growth was 29.6% in the experiment with MDA-MB-231 breast; 44.2% with RXF 393 renal; 56.6% in the experiment with SF-268 CNS; 99.9% in the experiment with SF-295 CNS; 47.2% with SF-539 CNS; 89.1% in the experiment on UACC-257 melanoma. In addition, the growth in the experiment on M14 melanoma was 82.8%.

(Values after PubChem BioAssay (NCI).)
